# Assay results as given in PubChem BioAssay AID504373 (National Center for Advancing Translational Sciences (NCATS), 2011).
# Inconclusive results are not listed. Active and inactive are the calls of the source.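 The calls were made as follows: active = fewer circulating green fluorescent tagged thrombocytes in treated fish, with no visible harm to the embryos; inconclusive = compound visibly harmful to the embryos; inactive = no drop in circulating tagged thrombocytes.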
# Assay: qHTS Assay for Compounds Blocking the Interaction Between CBF-beta and RUNX1 for the Treatment of Acute Myeloid Leukemia: Zebrafish assay for Hematopoiesis, SAR for Probe
# Settings: GFP-cd41 zebrafish embryos, microscopy, 5 days, stronger effect = lower value
# Source text: NIH Chemical Genomics Center [NCGC] NIH Molecular Libraries Probe Production centers Network [MLPCN] MLPCN Grant: X01MH083259-01 Assay Submitter (PI): Paul Liu NCGC Assay Overview: Core Binding Factor (CBF) abnormalities are associated with 20-25% of all acute myeloid leukemias (AML), of which 5-10% are further sub classified as acute myelomonocytic leukemia with eosinophilia, also known as M4Eo in the FAB classification scheme. This subtype of leukemia is usually associated with chromosome 16 inversion (p13:q22). Chromosome 16 inversion results in formation of the fusion oncogene CBFB-MYH11, which encodes the fusion protein CBF-beta-SMMHC. […] It has been hypothesized that the interference of CBF-beta and RUNX1 binding could have therapeutic implications for patients with CBF mediated leukemias. We developed a CBF-beta and RUNX1 binding assay in AlphaScreenTM format and optimized it for high throughput screening to search for inhibitors. The goal of this project is to screen MLPCN's compound collection (MLSMR) for identifying the inhibitors of the interaction between CBF-beta and RUNX1 proteins as research probes. If these probes work well in the animal models, the ultimate goal of this project is to development a new drug treatment for this disease. […] These fish contain a genomic modulation where GFP has been fused to cd41, a marker for thrombocytes, and thus circulating thrombocytes can be easily imaged in anesthetized fish.
# Assay protocol: GFP-cd41 zebrafish were kindly provided by the Liu lab. Zebrafish embryos were incubated with compound (<0.1% DMSO final) at 48 hours post fertilization, for 5 days. Embryos were manually scored under a microscope with GFP illumination for circulating GFP-tagged thrombocytes. Keywords: MLSMR, MLPCN, NIH Roadmap, qHTS, NCGC, Core binding factor, CBF, CBF-beta, Acute myeloid leukemia
SMILES,fish with circulating GFP thrombocytes (at 25 µM),fish with circulating GFP thrombocytes (at 50 uM) [%]
CCN(CC)CCN1C(=O)CN=C(c2ccc[nH]2)c2cc(Cl)ccc21,45.8% (active),70.8
CN1C(=O)CN=C(c2ccc[nH]2)c2cc(Cl)ccc21 (tested in a mixture with another compound),29.2% (active),0
CCN(CC)CCN1C(=O)CN=C(c2ccccn2)c2cc(Cl)ccc21,66.7% (active),66.7
